Results: PubChem BioAssay (Tox21)
Records with an inconclusive call do not appear. Where a call stands in place of a potency, no number is given. Calls of active or inactive are those of the source. Unless noted, calls come from the whole dose curve; as a rule, active = well fitted curve in the direction sought with a large enough effect in the repeat runs; inconclusive = weak or mixed curves; inactive = no such curve, though single readings can be large; an effect the other way counts as inactive or inconclusive.

What was measured:
[1] = qHTS assay to identify small molecule antagonists of the androgen receptor (AR) signaling pathway using the MDA cell line in the presence of 0.5 nM R1881 - cell viability counter screen (AID 1259242); note: nearly all actives have a fitted effect of over 45% in size; note: potency is the fitted concentration of half-maximal effect
Outline: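 MDA-kb2 cells (human breast carcinoma, stably carrying MMTV-luciferase reporter) were exposed to compounds with 0.5 nM R1881 (final) for 16 hr at 37C, 0% CO2; viability then read as live-cell protease fluorescence (CellTiter-Fluor, 30 min) in the same wells.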

[2] = target: Estrogen receptor (Homo sapiens) (UniProt P03372); assay: qHTS assay to identify small molecule antagonists of the estrogen receptor alpha (ER-alpha) signaling pathway using the BG1 cell line in the presence of 0.1 nM 17-beta-estradiol (AID 1259244); note: nearly all actives have a fitted effect of over 50% in size
Chain of Estrogen receptor (Homo sapiens) (P03372 whole entry, looked up): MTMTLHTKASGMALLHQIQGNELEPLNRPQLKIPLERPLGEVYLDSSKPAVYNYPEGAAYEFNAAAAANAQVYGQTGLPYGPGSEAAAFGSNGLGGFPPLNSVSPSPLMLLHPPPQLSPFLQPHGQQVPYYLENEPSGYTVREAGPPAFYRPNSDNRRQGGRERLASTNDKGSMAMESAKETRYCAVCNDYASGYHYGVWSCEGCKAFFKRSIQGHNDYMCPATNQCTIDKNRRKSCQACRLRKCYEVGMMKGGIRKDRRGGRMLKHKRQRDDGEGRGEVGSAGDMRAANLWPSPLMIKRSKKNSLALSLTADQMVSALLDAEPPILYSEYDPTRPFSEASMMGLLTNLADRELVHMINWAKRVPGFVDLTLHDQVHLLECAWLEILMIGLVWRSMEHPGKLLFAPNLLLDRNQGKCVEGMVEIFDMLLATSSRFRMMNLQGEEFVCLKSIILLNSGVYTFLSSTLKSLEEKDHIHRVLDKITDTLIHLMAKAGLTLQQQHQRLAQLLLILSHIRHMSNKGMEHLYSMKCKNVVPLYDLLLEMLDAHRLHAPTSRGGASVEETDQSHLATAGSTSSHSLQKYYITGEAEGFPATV
Outline: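 VM7Luc4E2 cells (endogenous full-length ER-alpha, stable 4xERE-luciferase) were grown 5 days in phenol red-free medium with charcoal-stripped FBS, then exposed 22 h at 37C to compounds plus 0.1 nM (final) 17beta-estradiol; ONE-Glo luminescence read-out.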

[3] = qHTS assay to identify small molecule phospholipidosis (PLD) inducers (AID 1259344; active = well fitted curve in the direction sought with a large enough effect; an effect the other way counts as inactive or inconclusive; note: potency is the fitted concentration of half-maximal effect)
Outline: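 Fluorescent phospholipid staining (LipidTOX Red) measured by automated microscopy in fixed HepG2 cells after 24 h treatment; nuclei counterstained with Hoechst 33342; amiodarone as reference inducer.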

[4] = qHTS assay to identify small molecule HDAC inhibitors (AID 1259364); note: top concentration of the series differs between compounds; nearly all actives have a fitted effect of over 45% in size
Outline: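 Wild-type HCT-116 cells were plated overnight, exposed to compounds for 2 h at 37 °C, then given HDAC-Glo class I/II luminogenic reagent for 30 min at room temperature before luminescence was read.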

[5] = qHTS assay to identify small molecule HDAC inhibitors - cell viability counter screen (AID 1259365); note: series mostly up to about 92 µM; nearly all actives have a fitted effect of over 50% in size
Outline: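 Counter screen in wild-type HCT-116 cells: compounds dissolved in DMSO are pin-transferred onto overnight-plated cells and left 2hr at 37C. ATP-based CellTiter-Glo luminescence then measures viable cells.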

[6] = qHTS assay to identify small molecule agonists of the sonic hedgehog signaling (Shh) pathway - cell viability counter screen (AID 1259366); note: nearly all actives have a fitted effect of over 50% in size; note: potency is the fitted concentration of half-maximal effect
Outline: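 Cells are plated at 2,000 per well and left 4hr at 37C, 5% CO2 before compound addition. After 23hr of treatment, CellTiter-Fluor reagent is added for 1hr at 37C and fluorescence is measured.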

[7] = qHTS assay to identify small molecule antagonists of the sonic hedgehog signaling (Shh) pathway - cell viability counter screen (AID 1259367); note: nearly all actives have a fitted effect of over 55% in size; note: potency is the fitted concentration of half-maximal effect
Outline: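 Using CellTiter-Fluor, viability of Gli1-Luc reporter 3T3 cells is read by fluorescence in the wells used for the Shh luciferase assay. Treatment lasts 23 hr with conditioned medium, then reagent 1 hr at 37C.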

[8] = qHTS assay to identify small molecule agonists of the sonic hedgehog signaling (Shh) pathway (AID 1259368; calls by dose curve; note: series mostly up to about 92 µM; nearly all actives have a fitted effect of over 15% in size)
Outline: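 NIH/3T3-derived 3T3Gli1-Luc cells carrying a stably integrated Gli1 response element–firefly luciferase reporter were plated, left 4 hr at 37 C, then given compounds in DMSO for 24 hr. Luminescence was read 30 min after adding luciferase reagent.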

[9] = qHTS assay to identify small molecule antagonists of the sonic hedgehog signaling (Shh) pathway (AID 1259369; calls by dose curve; note: nearly all actives have a fitted effect of over 45% in size; note: potency is the fitted concentration of half-maximal effect)
Outline: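 NIH/3T3-derived 3T3Gli1-Luc cells with stably integrated Gli1-Luc reporter were preincubated 4hr at 37 C, then given compounds in DMSO plus Shh conditioned medium and incubated 24hr. Firefly luciferase luminescence read after 30min reagent at room temperature.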

[10] = target: Estrogen receptor beta (Homo sapiens) (UniProt Q92731); assay: qHTS assay to identify small molecule agonists of the estrogen receptor beta (ER-beta) signaling pathway (AID 1259377; active = well fitted activation curve with a large enough effect in the signal ratio in the repeat runs, not every such curve was filed as active; the % refers to the signal ratio)
Chain of Estrogen receptor beta (Homo sapiens) (Q92731 whole entry, looked up, the tested form may be a part): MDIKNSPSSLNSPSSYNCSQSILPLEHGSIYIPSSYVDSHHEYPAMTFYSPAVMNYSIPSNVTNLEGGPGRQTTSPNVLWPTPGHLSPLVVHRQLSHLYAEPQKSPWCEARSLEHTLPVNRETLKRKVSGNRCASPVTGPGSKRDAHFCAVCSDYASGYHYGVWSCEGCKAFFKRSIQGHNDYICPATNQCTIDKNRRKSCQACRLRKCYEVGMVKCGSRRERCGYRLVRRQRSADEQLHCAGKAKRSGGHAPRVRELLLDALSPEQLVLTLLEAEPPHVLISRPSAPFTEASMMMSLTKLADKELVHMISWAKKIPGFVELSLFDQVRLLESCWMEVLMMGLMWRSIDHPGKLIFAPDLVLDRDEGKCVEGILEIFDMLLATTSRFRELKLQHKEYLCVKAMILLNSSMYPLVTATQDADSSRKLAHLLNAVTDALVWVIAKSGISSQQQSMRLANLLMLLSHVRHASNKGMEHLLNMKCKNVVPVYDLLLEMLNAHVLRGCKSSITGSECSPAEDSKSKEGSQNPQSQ
Outline: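 Agonist mode cell assay in GripTite HEK293T cells expressing an ER-beta fusion that drives beta-lactamase from an Upstream Activator Sequence; 16 hr compound exposure at 37C, then 2 h LiveBLAzer B/G FRET substrate at room temperature, fluorescence read-out.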

[11] = target: Estrogen receptor beta (Homo sapiens) (UniProt Q92731); assay: qHTS assay to identify small molecule antagonists of the estrogen receptor beta (ER-beta) signaling pathway (AID 1259378; active = well fitted inhibition curve with a large enough effect in the signal ratio in the repeat runs, not every such curve was filed as active; the % refers to the signal ratio; note: potency is the fitted concentration of half-maximal effect)
Outline: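 Antagonist mode: compounds added to beta-lactamase reporter HEK293T ER-beta-UAS cells stimulated with E2 (1nM final), 16 hr at 37C. LiveBLAzer B/G FRET substrate, 2 hours room temperature, fluorescence read-out.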

[12] = qHTS assay to identify small molecule agonists of the androgen receptor (AR) signaling pathway in the presence of an antagonist - cell viability counter screen (AID 1259379); note: nearly all actives have a fitted effect of over 25% in size; note: potency is the fitted concentration of half-maximal effect
Outline: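 MDA-kb2 human breast carcinoma cells (stable MMTV-luciferase, AR/GR responsive) were seeded 3,000 cells/well, pre-incubated 5 hr at 37C without CO2, then given 3.0uM nilutamide and compounds at 15 concentrations for 16 hr. Viability was read by CellTiter-Fluor fluorescence.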

[13] = qHTS assay to identify small molecule agonists of the estrogen receptor beta (ER-beta) signaling pathway - cell viability counter screen (AID 1259380); note: nearly all actives have a fitted effect of over 30% in size; note: potency is the fitted concentration of half-maximal effect
Outline: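 ER-beta-UAS-bla HEK293T cells in medium with 2% charcoal-stripped FBS were preincubated 6 hr at 37C, dosed with compound in DMSO for 16 hr, then after the bla read, CellTiter-Glo was added for 30 min at room temperature; luminescence recorded.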

[14] = qHTS assay to identify small molecule antagonists of the estrogen receptor beta (ER-beta) signaling pathway - cell viability counter screen (AID 1259382); note: nearly all actives have a fitted effect of over 55% in size; note: potency is the fitted concentration of half-maximal effect
Outline: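 ER-beta-UAS-bla HEK293T cells (2,000/well, 2% charcoal-stripped FBS) were pre-incubated 6 hr at 37C, then given compound plus 1nM final 17-beta-estradiol for 16 hr. Viability was read in the same wells by CellTiter-Glo luminescence after 30 min at room temperature.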

[15] = target: Estrogen receptor (Homo sapiens) (UniProt P03372); assay: qHTS assay to identify small molecule agonists of the estrogen receptor alpha (ER-alpha) signaling pathway in the presence of an antagonist (AID 1259383; calls by dose curve; note: top concentration of the series differs between compounds; nearly all actives have a fitted effect of over 15% in size)
Outline: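 VM7Luc4E2 cells (endogenous full-length ER-alpha, 4×ERE-luciferase) were precultured 5 days in phenol red-free medium with 10% charcoal-stripped FBS, given 10.0nM ICI-182,780 (final), then treated with compounds at 15 concentrations for 22hr at 37C; luminescence read with ONE-Glo.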

[16] = qHTS assay to identify small molecule agonists or antagonists of the thyroid stimulating hormone receptor (TSHR) signaling pathway - wild type cell line counter screen (AID 1259384; calls by dose curve)
Outline: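 Counter screen in untransfected Hek293: compounds (15-point titration, triplicate) plus phosphodiesterase inhibitor Ro20-1724 added after 18 h plating; 30 min RT. Intracellular cAMP via competitive d2/cryptate immunoassay, 1 h incubation.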

[17] = target: Thyrotropin receptor (Homo sapiens) (UniProt P16473); assay: qHTS assay to identify small molecule antagonists of the thyroid stimulating hormone receptor (TSHR) signaling pathway (AID 1259385; calls by dose curve; note: nearly all actives have a fitted effect of over 20% in size; note: potency is the fitted concentration of half-maximal effect)
Chain of Thyrotropin receptor (Homo sapiens) (P16473 whole entry, looked up): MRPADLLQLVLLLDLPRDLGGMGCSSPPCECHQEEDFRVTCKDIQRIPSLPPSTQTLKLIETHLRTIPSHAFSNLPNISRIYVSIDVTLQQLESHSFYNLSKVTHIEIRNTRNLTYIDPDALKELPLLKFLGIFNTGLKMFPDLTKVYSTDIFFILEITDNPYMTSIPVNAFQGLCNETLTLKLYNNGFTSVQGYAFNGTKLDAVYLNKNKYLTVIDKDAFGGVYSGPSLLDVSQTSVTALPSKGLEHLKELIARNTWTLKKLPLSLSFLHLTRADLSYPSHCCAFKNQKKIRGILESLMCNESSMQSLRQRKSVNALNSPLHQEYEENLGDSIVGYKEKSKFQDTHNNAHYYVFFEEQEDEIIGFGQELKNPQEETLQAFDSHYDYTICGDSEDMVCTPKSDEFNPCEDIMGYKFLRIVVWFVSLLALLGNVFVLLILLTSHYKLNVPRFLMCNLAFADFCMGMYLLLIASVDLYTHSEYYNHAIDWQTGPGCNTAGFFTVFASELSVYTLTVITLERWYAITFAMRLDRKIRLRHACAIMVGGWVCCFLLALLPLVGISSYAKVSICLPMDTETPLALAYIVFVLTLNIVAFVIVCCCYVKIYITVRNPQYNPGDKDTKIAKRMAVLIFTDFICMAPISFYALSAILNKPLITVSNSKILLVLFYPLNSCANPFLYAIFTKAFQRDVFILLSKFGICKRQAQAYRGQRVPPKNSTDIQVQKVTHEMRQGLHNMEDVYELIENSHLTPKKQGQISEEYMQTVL
Outline: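 Antagonist mode: compound-treated TSHR-expressing HEK293 cells were stimulated with 1.5 ng/mL TSH (final) in presence of Ro20-1724 for 30 min at RT. HTRF cAMP detection after 1 h; each compound tested at 15 concentrations, triplicate.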

[18] = target: Androgen receptor (Homo sapiens) (UniProt P10275); assay: qHTS assay to identify small molecule antagonists of the androgen receptor (AR) signaling pathway using the MDA cell line in the presence of 0.5 nM R1881 (AID 1259243); note: nearly all actives have a fitted effect of over 50% in size; note: potency is the fitted concentration of half-maximal effect
Chain of Androgen receptor (Homo sapiens) (P10275 whole entry, looked up): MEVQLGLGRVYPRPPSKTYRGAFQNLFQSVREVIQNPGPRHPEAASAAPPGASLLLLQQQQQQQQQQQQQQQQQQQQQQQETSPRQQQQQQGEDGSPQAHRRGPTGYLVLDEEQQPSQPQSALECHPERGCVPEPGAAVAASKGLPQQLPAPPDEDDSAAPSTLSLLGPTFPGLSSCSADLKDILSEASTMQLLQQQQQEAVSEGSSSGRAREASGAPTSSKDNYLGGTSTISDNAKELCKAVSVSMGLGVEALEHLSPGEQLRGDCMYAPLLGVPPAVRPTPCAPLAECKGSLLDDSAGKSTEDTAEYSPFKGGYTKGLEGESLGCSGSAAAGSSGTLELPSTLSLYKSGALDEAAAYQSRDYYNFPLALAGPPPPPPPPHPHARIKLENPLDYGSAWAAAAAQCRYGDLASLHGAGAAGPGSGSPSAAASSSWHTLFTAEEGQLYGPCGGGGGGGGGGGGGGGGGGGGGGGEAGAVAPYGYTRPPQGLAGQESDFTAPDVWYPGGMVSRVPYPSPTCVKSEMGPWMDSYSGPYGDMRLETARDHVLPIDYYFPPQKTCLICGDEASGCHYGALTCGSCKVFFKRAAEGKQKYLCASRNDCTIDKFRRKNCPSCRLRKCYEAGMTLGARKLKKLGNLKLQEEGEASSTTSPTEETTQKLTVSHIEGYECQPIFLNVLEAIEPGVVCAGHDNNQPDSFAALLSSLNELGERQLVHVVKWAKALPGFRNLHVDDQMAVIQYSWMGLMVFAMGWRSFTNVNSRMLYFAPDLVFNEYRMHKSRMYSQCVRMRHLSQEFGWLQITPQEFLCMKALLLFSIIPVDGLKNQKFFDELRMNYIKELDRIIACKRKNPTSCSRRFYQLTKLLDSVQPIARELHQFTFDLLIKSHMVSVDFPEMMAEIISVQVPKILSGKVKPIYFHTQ
Outline: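 MDA-kb2 human breast carcinoma cells carrying an MMTV-luciferase reporter (AR- and GR-responsive) were plated, rested 5 hr at 37C, dosed with compounds, then stimulated with 0.5 nM R1881 (final) for 16 hr; luminescence was read after ONE-Glo.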

[19] = qHTS assay to identify small molecule antagonists of the estrogen receptor alpha (ER-alpha) signaling pathway using the BG1 cell line in the presence of 0.1 nM 17-beta-estradiol - cell viability counter screen (AID 1259241); note: nearly all actives have a fitted effect of over 40% in size; note: potency is the fitted concentration of half-maximal effect
Outline: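 Cells were plated and left 24 hr, compounds in DMSO were pinned in, 17beta-estradiol was added to 0.1 nM final, and after 22 hr CellTiter-Fluor reagent was added for 30 min before fluorescence was read.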

| Structure (SMILES) | Potency [1] | Potency [2] | Potency [3] | Potency [4] | Potency [5] | Potency [6] | Potency [7] | Potency [8] | Potency [9] | Potency [10] | Potency [11] | Potency [12] | Potency [13] | Potency [14] | Potency [15] | outcome [16] | Potency [17] | Potency [18] | Potency [19] |
| --- | --- | --- | --- | --- | --- | --- | --- | --- | --- | --- | --- | --- | --- | --- | --- | --- | --- | --- | --- |
| CCCCCCCC/C=C\CCCCCCCCN | inactive | inactive | inactive | inactive | inactive | inactive | inactive | inactive | inactive | inactive | inactive | inactive | inactive | inactive | inactive | inactive | inactive |  |  |
| O=C1CCCCCCCCCCCCCCCO1 | inactive | inactive |  | inactive | inactive | inactive | inactive | inactive | inactive | inactive | inactive | inactive | inactive | inactive | inactive | inactive | inactive |  |  |
| COC1=C(OC)C(=O)C(CCCCCCCCCCO)=C(C)C1=O | inactive |  | inactive |  | inactive | inactive | inactive | inactive | inactive |  |  |  | 23.7 µM (active) | 23.7 µM (active) | inactive |  |  | 29.8 µM (active) |  |
| Cc1cc(C)c(/C=C2\C(=O)Nc3ccccc32)[nH]1 | inactive | inactive | inactive |  | inactive | inactive | inactive | inactive |  |  |  | inactive | 11.9 µM (active) | inactive | inactive |  |  | 13.3 µM (active) |  |
| OC[C@H]1O[C@H](O[C@H]2O[C@H](CO)[C@@H](O)[C@H](O)[C@H]2O)[C@H](O)[C@@H](O)[C@@H]1O | inactive |  |  | inactive | inactive | inactive | inactive | inactive | inactive |  |  | inactive | inactive | inactive |  | inactive | inactive | inactive |  |
| C1CCC(SSC2CCCCC2)CC1 | inactive | inactive |  | inactive | inactive | inactive | inactive | inactive | inactive | inactive | inactive | inactive |  | inactive | inactive | inactive | inactive |  |  |
| CCN(CC)C(=O)c1cc(S(=O)(=O)Cc2ccccc2)c(N2CCC(c3ccccc3)CC2)cc1N(CC)CCN(C)C |  | inactive | inactive | inactive | inactive | 13.5 µM (active) | 9.58 µM (active) | inactive | 6.78 µM (active) |  | 21.4 µM (active) |  | 19.1 µM (active) | 19.1 µM (active) | inactive | inactive |  |  | inactive |
| CCO[Si](OCC)(OCC)OCC | inactive | inactive |  | inactive | inactive | inactive | inactive | inactive | inactive |  | inactive | inactive |  | inactive | inactive | inactive | inactive |  |  |
| O=S(=O)(O)c1ccc(Nc2nc(Nc3ccc(/C=C/c4ccc(Nc5nc(Nc6ccc(S(=O)(=O)O)cc6)nc(N(CCO)CCO)n5)cc4S(=O)(=O)O)c(S(=O)(=O)O)c3)nc(N(CCO)CCO)n2)cc1 | inactive | inactive |  | inactive | inactive | inactive | inactive | inactive | inactive |  |  |  | inactive | inactive | inactive | inactive | inactive | inactive |  |
| C=CC(=O)Nc1cc2c(Nc3ccc(F)c(Cl)c3)ncnc2cc1OCCCN1CCOCC1 | 0.376 µM (active) | inactive | 0.891 µM (active) | inactive | inactive | 3.76 µM (active) | 7.5 µM (active) | inactive | 1.68 µM (active) |  |  | 0.841 µM (active) | 23.7 µM (active) | inactive | inactive | inactive | 26.6 µM (active) | 7.5 µM (active) |  |
| O=S(=O)(O)c1ccc(N=Nc2c(O)ccc3ccccc23)cc1 | 30.6 µM (active) |  |  |  |  | 27.3 µM (active) | 27.3 µM (active) | inactive |  | inactive | inactive | 27.3 µM (active) | 43.3 µM (active) |  | inactive | inactive |  |  | 54.5 µM (active) |
| CN(C)[C@@H](CCOc1cccc2ccccc12)c1ccccc1 |  | inactive |  | inactive | inactive |  |  | inactive | 29.8 µM (active) |  | 29.8 µM (active) | 29.8 µM (active) |  | 15 µM (active) | inactive | inactive | inactive | 26.6 µM (active) | inactive |
| CC1(C)CCC[C@]2(C)[C@H]3CC(=O)O[C@]3(C)CC[C@@H]12 | inactive | inactive |  | inactive | inactive | inactive | inactive | inactive | 30.6 µM (active) |  |  | inactive |  | inactive | inactive | inactive | inactive |  |  |
| CCn1c2ccccc2c2cc([N+](=O)[O-])ccc21 | inactive | inactive |  | inactive | inactive | inactive | inactive | inactive | inactive |  | inactive | inactive | inactive | inactive | inactive |  |  |  |  |
| COC(=O)c1ccccc1C | inactive | inactive |  | inactive | inactive | inactive | inactive | inactive | inactive | inactive | inactive | inactive |  | inactive | inactive | inactive | inactive |  |  |
